Shown are actives, neighbours in structure and some others; about 21% of the full set was active somewhere.
Pf growth 48h – inhibits P. falciparum growth in the first generation, 48 h; P. falciparum luciferase growth in erythrocytes, 48 h; 5.9% of 310,000 active; Potency, µM (doses to about 28.7 µM), for inactives: at the top dose activity change, negative = inhibition, most hits filed as inhibitors; further: potency means the concentration at half of the fitted maximal effect; on the % scale 0 is the no-effect control and ±100 the full control effect
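Read-out is firefly luciferase luminescence from an integrated reporter in P. falciparum, so falling signal marks reduced parasite growth. Infected erythrocytes were at 2% hematocrit and 0.1% parasitemia (final) in Albumax-supplemented RPMI 1640.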
Giardia FBPA inh – Giardia lamblia aldolase inhibition | Potency, µM (series often up to 59.6 µM), inactives show top-dose activity, negative = inhibition, actives largely listed as inhibitors | AID 2451 | 0.71% of 290,000 active | purified Giardia FBPA | A8B2U2; further: potency means the concentration at half of the fitted maximal effect; on the % scale 0 is the no-effect control and ±100 the full control effect; nearly all actives have a fitted effect of over 55% in size
Target sequence (A8B2U2 whole entry, looked up): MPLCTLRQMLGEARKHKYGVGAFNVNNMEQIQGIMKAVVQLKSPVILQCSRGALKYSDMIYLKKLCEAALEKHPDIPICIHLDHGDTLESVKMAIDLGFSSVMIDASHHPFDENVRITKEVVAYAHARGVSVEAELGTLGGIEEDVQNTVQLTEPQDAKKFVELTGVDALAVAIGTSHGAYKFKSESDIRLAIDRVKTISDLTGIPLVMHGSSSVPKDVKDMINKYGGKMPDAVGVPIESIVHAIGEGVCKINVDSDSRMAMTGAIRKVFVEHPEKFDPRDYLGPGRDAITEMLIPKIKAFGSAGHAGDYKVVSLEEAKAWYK
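40 nM FBPA preincubated 10 min at RT with compound (up to 57.5 uM final), then substrate plus GAPDH/TPI/NAD/arsenate coupling and diaphorase/resazurin added. Fluorescence read after 20 min at RT, 525/598 nm.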
NS1 function inh – influenza NS1 inhibition. Potency, µM (titrated, usually from 46.1 µM), for the others: top-dose activity, positive = more growth. 0.4% of 270,000 active. AID 2326; calls by dose curve; further: potency means the concentration at half of the fitted maximal effect; actives are rising curves; nearly all actives have a fitted effect of over 50% in size
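Read-out: OD600 growth recovery of NS1-expressing budding yeast. Cells grown overnight at 30C in -URA glucose medium, washed, resuspended and diluted 1:100 in 2% galactose assay medium, pH 6.0. Same strain lacking NS1 served as positive control.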
Pf growth 96h – P. falciparum growth inhibition at 96 hour, primary screen for plastid delayed-death inhibitors; AID 504834; P. falciparum luciferase reporter growth, 96 h; Potency, µM (top dose mostly 28.7 µM), without a hit: at the highest dose activity change, negative = inhibition, actives largely listed as inhibitors; 6.9% of 320,000 active; further: potency means the concentration at half of the fitted maximal effect; on the % scale 0 is the no-effect control and ±100 the full control effect
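96 h incubation, 37 C, 5% CO2, of luciferase-reporter P. falciparum-infected RBCs (2% hematocrit, 0.05% parasitemia final) with test compounds; endpoint luminescence.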
Shiga inhibitor – Shiga toxin inhibition; inhibition, % at 38.7 µM; AID 2315; 9.2% of 290,000 active; Vero cells, Shiga toxin protein synthesis inhibition reporter; in the data active means inhibition mostly above about 28%, no sharp cut-off; inactive means mostly below about 43%; further: 0% is about no effect
CHX counter – affects cycloheximide protein synthesis inhibition readout, counter-screen; cell reporter, cycloheximide protein synthesis inhibition counterscreen; max response, %; 12% of 300,000 active; in the data active means max response mostly above about 13%, no sharp cut-off; inactive means mostly below about 14%; further: read at 38.3 µM for the half of the compounds with a filed dose; 0% is about no effect
* hit, by the source's call; ? = inconclusive; . = no result given; ! = not confirmed by another sample; [ ] = another dose, or the depositor's remark. Unless noted, the call rests on the fitted dose curve; in most records, active means well fitted curve in the direction sought with a large enough effect; inconclusive means small, poorly fitted or top-dose-only effect, or another doubt; inactive means no such curve, though single readings can be large; an effect the other way counts as inactive or inconclusive.

SMILES	Pf growth 48h	Giardia FBPA inh	NS1 function inh	Pf growth 96h	Shiga inhibitor	CHX counter
CC(C)Oc1cccc(OCCN2C(=O)c3ccccc3C2=O)c1	9.4%	-2.7%	-3.5%	243.7%[5.75 µM]	36.0*	27.2*
OCC(Br)(Br)Br	.	1.1%	.	.	18.2	-0.5
O=C(Cc1ccccc1)Nc1ncccn1	21.4%	.	.	57.3%	.	.
Cc1nn(-c2ccccc2)c2nc(C(F)F)cc(C(F)F)c12	-22.4%	.	.	-22.2%	.	.
C=CC[N@@+]12CC[C@]34c5ccccc5N5/C=C6\C7N(/C=C(\C53)[C@@H](C[C@@H]41)/C(=C/CO)C2)c1ccccc1[C@@]71CC[N@@+]2(CC=C)C/C(=C\CO)[C@@H]6C[C@@H]12 (some centres undefined)	?	.	.	-13.9%	.	.
O=C(N/N=C/C(Br)=C/c1ccccc1)c1cccnc1	10.4µM*	0.0%	-45.7%	10.4µM*	65.9*	37.8*
COc1c(OC(C)=O)ccc(/C=N\NC(=O)c2ccc(Br)cc2)c1[N+](=O)[O-]	-24.6%	-1.0%	-0.5%	?	-0.5	0.6
COCCN(C(=O)CCl)c1c(C)cccc1C	.	1.1%	.	.	8.0	-8.5
Cc1ccc(NC(=O)CSc2nc3ccccc3c(=O)n2CCCN2CCCCC2)cc1Cl	-15.1%	5.1%	.	?	-13.3	-15.6
CCc1nnc(NC(=S)Nc2ccccc2)s1	-25.1%	?	.	?	98.9*	45.3*
COC(=O)c1ccc(CSc2nc3ccccc3o2)cc1	180.9%	1.4%	-42.6%	57.0%	55.0*	29.6*
Cc1cccc(C(=O)Nc2nnc(-c3ccc(C(C)(C)C)cc3)s2)c1	41.1%	0.7%	-6.5%	20.0%	45.8	18.8*
OC(c1ccc(Cl)cc1Cl)C(Cc1cccnc1)n1cncn1 (centres undefined)	?	1.7%	1.8%	13.1µM*	-27.5	6.5
O=C(OCC(=O)N1CCCC1=O)C1CCN(S(=O)(=O)c2c(Cl)cccc2Cl)CC1	10.6%	.	-12.4%	42.6%	-17.5	-0.3
CCOC(=O)CNC(=O)COc1coc(CN2CCN(c3ccccc3F)CC2)cc1=O	-17.2%	.	15.1%	?	-3.7	-2.0
CC1CC(C)CN(C(=O)COC(=O)/C=C/c2cccc([N+](=O)[O-])c2)C1 (centres undefined)	0.8%	.	.	40.5%	.	.
CSc1ccc(/C=N/n2c(C)cc(C)cc2=O)cc1	0.0%	-6.5%	-9.9%	49.3%	111.7*	27.1*
C#CC1(O)C=CC2C3CCC4=CC(=O)CCC4C3CCC21CC (centres undefined)	?	4.5%	-7.7%	8.49µM*	-5.8	-2.0
CCN(CC)S(=O)(=O)c1ccc(NCC2COc3ccccc3O2)c([N+](=O)[O-])c1 (centres undefined)	?	-0.5%	12.2%	?	21.1	20.1*
CCOC(=O)/C(=N\NC(=O)c1ccccc1)c1ccccc1	.	1.0%	-94.9%	-38.3%	20.6	15.9
Cn1c(SCc2ccc([N+](=O)[O-])cc2)nnc1-c1ccncc1	-4.9%	0.3%	6.6%	2.9%	14.1	-1.2
CCC(C)[C@H](NC(=O)N1CCn2c1nc1ccccc12)C(=O)NCCc1ccc(OC)c(OC)c1 (some centres undefined)	-21.8%	26.7%	-12.3%	?	-15.8	0.9
CN1CCC(=C2c3ccccc3C(O)c3ccccc32)CC1 (centres undefined)	2.0%	4.5%	4.4%	?	18.5	-2.9
CC(C)[C@H]1CN(C)CCN1Cc1cn(C)nc1-c1cccc(Cl)c1	0.0%	1.1%	2.5%	?	1.3	-4.4
NCc1ccc(S(N)(=O)=O)cc1	?	-6.6%	4.7%	3.61µM*!	21.6	-0.9
SMILES	Pf growth 48h	Giardia FBPA inh	NS1 function inh	Pf growth 96h	Shiga inhibitor	CHX counter
CC(=O)Oc1ccccc1-c1nc(/C=C/c2ccccc2)no1	134.4%	4.9%	-15.0%	-2.8%	62.7*	47.0*
Oc1ccc(Cn2ccnc2)c2cccnc12	3.7µM*	?	1.8%	17.9%	-6.4	-1.5
Cc1cnc(NC(=O)C2CCCO2)s1 (centres undefined)	12.6%	2.9%	7.3%	.	2.2	-3.0
CCc1ccc(NC(=O)CSc2nc3ccccc3c(=O)n2CCCC(=O)NCCCN2CCOCC2)cc1	7.38µM*	4.2%	.	?	-8.8	4.8
Cc1cccc(OCCn2c(=O)oc3ccc(C)cc32)c1	?	4.3%	-8.1%	51.7%	78.8*	41.8*
CC1CC(C)CN(CCCNC(=O)CCC(=O)N2CC(C)Oc3ccccc32)C1 (centres undefined)	9.8%	-3.0%	-10.1%	?	-2.1	-2.6
CCC1c2ccc(C)n2CCN1C(=O)Nc1cc(Cl)ccc1OC (centres undefined)	-28.2%	-3.4%	9.6%	?	7.8	-1.6
COc1ccc(OC2C(O)COC2/C=C/C#Cc2ccccc2)cc1 (centres undefined)	.	4.4%[12.9 µM]	.	.	.	.
CNc1ccc(Br)cc(C(=O)/C=C/c2cccc(OC)c2)c1=O	?	?	16.0%	?	-35.5	12.8*
N#C/C(=C\c1ccccc1)C(=O)Nc1cccnc1	39.9%	-3.2%	4.8%	46.3%	-16.1	-1.2
CCOc1ccccc1Nc1ccc(N)cc1S(=O)(=O)O	.	.	3.5%	.	.	.
Cc1nnc2ccc(N3CCN(C)CC3)nn12	0.0%	4.8%	7.2%	12.7%	12.3	-3.7
O=C(Nc1ccc(CN2CCOCC2)cc1)c1cc2ccccn2n1	63.6%	-11.1%	-33.2%	9.9%	38.2*	21.8*
CO[C@@H]([CH2][Hg])CN1C(=O)c2ccccc2S1(=O)=O.Cn1c(=O)c2nc[nH]c2n(C)c1=O	.	.	-10.1%	.	.	.
Cc1nc(NCc2ccc3c(c2)OCO3)c2oc3ccccc3c2n1	-8.1%	-22.6%	-139.5%	-11.6%	2.2	-7.1
OCc1cn(-c2ccccc2)nc1-c1cc2ccccc2o1	114.1%	-16.6%	-2.4%	6.6%	100.3*	55.4*
COc1cccc(C(N)=O)c1OC(=O)Cc1ccccc1F	37.2%	-15.8%	-48.2%	40.7%	32.7	16.8
COc1ccc(/C=N/NC(=O)c2cc(C)oc2C)cc1OCc1ccccc1	-15.5%	-3.4%	-0.7%	-15.9%	31.6	12.3*
O=C(c1ccc2oc(CCCc3ccccc3)nc2c1)N1CCCCC1CO (centres undefined)	30.4%	.	-8.9%	-0.6%	54.6*	37.6*
N/C(=N\OC(=O)Nc1ccccc1)c1cccc(C(F)(F)F)c1	?	-12.2%	4.7%	?	43.1*	28.9*
O=C(NC(=S)Nc1ccc2c(c1)OCO2)c1ccc(Cl)cc1	239.0%	-6.4%	-1.0%	89.9%	107.9*	76.4*
CC(C)N1C(=O)CCC1C(=O)NCc1cccs1 (centres undefined)	23.8%	2.4%	.	-5.4%	72.5	43.5*
O=C(Nc1ccon1)c1ccc(Cl)s1	61.5%	9.6%	-0.6%	11.6%	14.9	14.9*
COc1cccc([C@@H]2Oc3ccc(OC)cc3C(=O)[C@H]2OC(=O)NCc2ccc3c(c2)OCO3)c1	?	-0.9%	2.0%	-104.4%	83.7*	63.6*
O=c1[nH]c(=O)n(-c2ccccc2)c(O)c1N=Nc1ccc(Br)cc1	67.7%	-5.9%	.	3.3%	20.2	19.1
